Shown are actives, neighbours in structure and some others; about 2.4% of the full set was active somewhere.
D2 PAM-1: human D2 receptor positive allosteric modulation | DiscoveRx D2 beta-arrestin cells, luminescence, 90 min; 100% = 57 uM dopamine signal | P14416 | potentiation, % (concentration not given with the values) | 360,000 compounds, 0.23% hits | AID 624464; in the data active means potentiation above about 50%; inconclusive means mostly about 30% to 49%
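PathHunter D2 cells, attached overnight at 37 deg C, received compound in DMSO plus dopamine at EC20 (50 nM final) for 90 min at 37 deg C. Beta-arrestin recruitment was read as luminescence after 1 h with detection reagent at ambient temperature.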
D2 ag-1: agonists of human D2 dopamine receptor. HEK293 T-REx D2 cells, calcium flux agonist mode. P14416. activation, % at 2 µM. AID 485358. 340,000 compounds, 0.53% hits;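 active means activation over 3 SD above normal in the single-dose calcium agonist read, cut at about 30% in these data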; further: 0% is about no effect
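Calcium-flux readout, 1 cycle/sec over 180 s following compound pin transfer, in inducible HEK293 Trex D2 cells (force-coupled); dopamine controls included. Positive calcium responses during this window marked compounds as potential agonists.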
D2 ag-2: agonists of human D2 dopamine receptor (beta-arrestin); activation, % (no concentration beside the values); 360,000 compounds, 0.084% hits; P14416; DiscoveRx PathHunter D2 beta-arrestin, luminescence, 90 min; 100% = 57 uM dopamine signal; AID 624465; in the data active means activation above about 40%; inconclusive means between about 15% and that limit
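Agonist mode: compounds alone added to overnight-plated D2 PathHunter cells for 90 min at 37 C, with 57 uM final dopamine (EC100) defining full response. Beta-arrestin recruitment detected by chemiluminescent reagent, read after 1 h at ambient temperature.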
D2 PAM-2: positively modulates the human D2 dopamine receptor allosterically; P14416; HEK293 T-REx D2, calcium flux, EC20 dopamine potentiation; potentiation, % at 10 µM; 340,000 compounds, 0.34% hits; AID 485347;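 active means potentiation over 3 SD above the plate norm, cut at about 30% in these data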; further: 0% is about no effect
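Tetracycline-induced Hek293 Trex D2 cells, force-coupled to calcium, loaded with no-wash calcium dye. Compound added with 180 s kinetic read for agonism, then EC20 dopamine and a further 180 s read for potentiation.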
D2 antag: D2 dopamine receptor (human) antagonism; P14416; 340,000 compounds, 2% hits; inhibition, % at 10 µM; HEK293 TREx D2 cells, calcium flux, dopamine EC80; AID 485344; in the data active means inhibition above about 30%; inactive means below that, where a call was filed; further: 0% is about no effect
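Tetracycline-induced HEK293 TREx cells expressing D2 receptor forced-coupled to calcium signalling, loaded with no-wash calcium dye. Compounds added and calcium flux read 180 s, then dopamine added at EC80 and read a further 180 s.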
D3 ag: confirmation of human D3 dopamine receptor agonists, beta-arrestin | Potency, µM (doses to about 76.9 µM), for inactives: top-dose activation, hits mostly activators | AID 720506 | DiscoveRx D3 beta-arrestin cells, luminescence, 90 min | 2,300 compounds, 4% hits | shares compounds with D2 ag-1;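 further: potency means the concentration at half of the fitted maximal effect; 100% = dopamine control response; nearly all actives have a fitted effect of over 70% in size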
Target sequence (P35462 whole entry, looked up): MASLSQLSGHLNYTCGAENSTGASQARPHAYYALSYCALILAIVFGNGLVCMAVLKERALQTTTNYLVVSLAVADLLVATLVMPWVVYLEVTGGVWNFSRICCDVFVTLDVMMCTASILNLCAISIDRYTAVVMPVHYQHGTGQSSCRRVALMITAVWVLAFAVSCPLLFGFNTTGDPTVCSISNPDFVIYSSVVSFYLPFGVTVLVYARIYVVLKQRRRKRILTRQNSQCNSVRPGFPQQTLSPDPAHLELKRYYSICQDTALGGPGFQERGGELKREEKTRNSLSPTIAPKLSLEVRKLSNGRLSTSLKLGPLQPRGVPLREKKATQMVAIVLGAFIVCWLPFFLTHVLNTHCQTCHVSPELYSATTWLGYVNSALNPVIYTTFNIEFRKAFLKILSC
D2 ag-3: counter-screen for D3 agonists: human D2 dopamine receptor agonism | shares compounds with D2 ag-1 | DiscoveRx PathHunter D2 beta-arrestin, luminescence, 90 min; response scale: percent relative to full dopamine signal | Potency, µM (series often up to 76.9 µM), for the others: at the top dose activation, usual class: activators | 2,300 compounds, 5.9% hits | AID 720507; further: potency means the concentration at half of the fitted maximal effect; % of control where 0% means no effect; nearly all actives have a fitted effect of over 70% in size
* marks the source's active call; other numbers are inactive results; u = inconclusive; x = no result given. Unless noted, the call rests on the fitted dose curve; in most records, active means well fitted activation curve with a large enough effect; inconclusive means small, poorly fitted or top-dose-only effect; inactive means flat fitted curve, though single readings scatter.

SMILES	D2 PAM-1	D2 ag-1	D2 ag-2	D2 PAM-2	D2 antag	D3 ag	D2 ag-3
O=C(Nc1ccccc1Cl)N1CCN(c2ccccn2)CC1	9	64*	5	-24	15	-2%	-1%
CCOC(=O)N1CCC(NCCNC(=O)c2ccccc2Cl)CC1	-1	0	2	3	56*	-14%	12%
Cc1ccc(NC(=O)N2CCCC(c3ccccc3)C2)cc1 (stereo not drawn)	-1	x	u	x	x	4%	8%
CN1CCn2cnc(C(=O)Nc3ccc(Cl)cc3)c2C1=O	4	x	-9	x	x	x	x
CCc1ccc2[nH]c(=O)c(C(c3nnnn3Cc3ccc(OC)cc3)N3CCOCC3)cc2c1 (stereo not drawn)	-8	0	-3	3	-6	x	x
Cc1cc(=O)n(CC(=O)NCc2ccc(OC(C)C)cc2)c2c1c(C)nn2-c1cccc(F)c1	x	x	x	-8	x	x	x
COc1ccc(Cl)cc1NC(=O)C1CCN(S(=O)(=O)c2ccc(F)cc2)CC1	x	1	x	-21	x	x	x
COc1ccc(OC)c(-c2nc(CN3CCN(C(=O)c4ccco4)CC3)c(C)o2)c1	-11	49*	8	-11	16	5%	7%
Cc1c(N=c2scc(-c3ccccc3)n2C)c(=O)n(-c2ccccc2)n1C	-6	66*	u	-16	76*	-1%	u
CCN(CC)C(=O)CN1CCN(c2ccccc2F)CC1	-18	0	0	-7	7	x	x
COc1ncccc1-c1cc2nc(NCCNC(C)=O)n(C)c(=O)c2s1	-13	x	-5	x	x	x	x
COc1ccccc1NS(=O)(=O)c1cc([N+](=O)[O-])ccc1N/N=C/c1c(C)[nH]c2ccccc12	-17	19	-16	15	-26	-43%	-14%
CCOc1ccccc1NC(=O)N1CCN(Cc2nc3ccc(C)cc3o2)CC1	x	1	x	-4	x	x	x
C=C(C)CN1C(=O)C(=O)N(CC(=C)C)C1=O	-5	90*	-4	-12	-17	-8%	-3%
CN(C)c1ccc(CNC(=O)C2CCCN(S(=O)(=O)c3ccc4c(ccn4C)c3)C2)cc1 (stereo not drawn)	x	-1	x	5	x	x	x
CC(C)(C)C1CCC(OCC(O)CN2CCN(c3ccccc3)CC2)CC1 (stereo not drawn)	3	68*	u	-34	74*	0.35µM*	u
Cc1ccc(-n2c(N)cc(=O)nc2SCC(=O)N2CCN(c3ccccc3)CC2)cc1C	-20	4	-2	4	-5	x	x
C/C(=N\NC(=O)c1ccc(-c2ccccc2)cc1)C1C(=O)c2ccccc2C1=O	1	32*	4	-14	84*	2%	-1%
O=C(Nc1ccccc1C(F)(F)F)N1CCC(CN2CCc3ccccc3C2)CC1	x	4	x	2	x	x	x
COc1ccc(S(N)(=O)=O)cc1C(=O)NCCCN1CCN(c2cccc(Cl)c2)CC1	-12	56*	10	-19	50*	13%	24%
CCCn1c2ccccc2c2cnn(CC(=O)NCCCN3CCN(c4ccccc4)CC3)c(=O)c21	-32	22	0	-25	88*	17%	9%
COc1cccc(CN2CCN(C(=O)c3ccco3)CC2)c1	u	84*	70*	-17	82*	78%	8.9µM*
CCNCc1ccccc1OCc1ccccc1	-10	0	-1	-10	6	x	x
CSc1ccc(Cn2c(C)c(C(=O)NCc3cccs3)sc2=O)cc1	2	x	5	x	x	x	x
COC(=O)Cn1c2ccc(F)cc2c2nc(C)sc21	-7	38*	-4	-24	-6	7%	-2%
SMILES	D2 PAM-1	D2 ag-1	D2 ag-2	D2 PAM-2	D2 antag	D3 ag	D2 ag-3
O=C(CN1CCN(c2ccccn2)CC1)Nc1ccccc1Br	10	47*	u	-21	38*	-3%	19%
CCOC(=O)N1CCC(NCCNC(=O)c2cccs2)CC1	-26	6	8	x	6	-9%	11%
Cc1ccc(OCCN2CCN(C(=O)CCC(=O)Nc3nnc(C)s3)CC2)cc1	-16	4	1	12	6	u	1%
Cn1cncc1C#Cc1ccc2cc(CCO)oc(=O)c2c1	-1	0	-2	8	-1	7%	-5%
COc1ccccc1CNC1CCN(Cc2ccccc2)CC1	-14	x	-4	x	x	x	x
Cc1ccc(NC(=O)CN2CCc3ccccc3C2)cc1S(=O)(=O)N(C)C	-9	47*	8	-22	18	30%	29%
CC(C)CC(=O)Nc1ccc(S(=O)(=O)Nc2nccs2)cc1	-3	0	6	-13	-11	x	x
C/C(Cn1cnc([N+](=O)[O-])n1)=N\NC(=O)c1ccc(O)cc1O	1	6	-4	17	-4	u	1%
COCCCNC(=O)CCn1c(=O)c2ccccc2n(CC(=O)Nc2c(C)cc(C)cc2C)c1=O	x	0	x	-3	x	x	x
COc1ccc(CNC(=O)C2CCC(CNS(=O)(=O)c3cccc4nsnc34)CC2)cc1 (stereo not drawn)	-2	-2	3	6	17	x	x
CCCC(C)NC(=O)Cc1ccc(Br)cc1 (stereo not drawn)	-13	0	-1	26	-5	-12%	-2%
CN(C)C(CNC(=O)c1cccc(S(=O)(=O)N2CCN(c3ccc(F)cc3)CC2)c1)c1ccccc1 (stereo not drawn)	-7	x	-1	x	x	x	x
CCCn1cc(SCC(=O)NC2CCCC2)c2ccccc21	-14	-1	-8	1	-16	-18%	-1%
Cc1ccccc1C(=O)Nc1nnc(SCc2cc(=O)n3ccccc3n2)s1	x	0	x	1	x	x	x
Cc1cc(C(=O)O[C@H]2[C@H](C)NS(=O)(=O)[C@H]3C[C@@H]4C=C[C@]23O4)cc([N+](=O)[O-])c1	-11	0	-3	1	-11	x	x
CCC(c1nnnn1Cc1ccc2c(c1)OCO2)N1CCN(c2ccccc2)CC1 (stereo not drawn)	0	80*	u	-33	79*	3%	u

Screening data deposited in PubChem BioAssay by National Center for Advancing Translational Sciences (NCATS).
